Test results: PubChem BioAssay AID588720 (NMMLSC, 2011)
Entries with a potency or affinity are not part of this list. Activity calls are given as the source filed them.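 How the source made its calls: active means good curve fit with EC50 under 10 µM, EC50 error below a tenth of EC50, span above a set limit; inactive means the rest.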

biological target: Beta-adrenergic receptor kinase 1 (Homo sapiens) (UniProt P25098); test: blockers of aptamer binding to GRK2 – biochemical, flow cytometry beads, FAM-aptamer, powder set 1, dose response (AID 588720); conditions: biotinylated GRK2 beads, FAM-aptamer displacement; series mostly up to 100 µM
Sequence (P25098 whole entry, looked up): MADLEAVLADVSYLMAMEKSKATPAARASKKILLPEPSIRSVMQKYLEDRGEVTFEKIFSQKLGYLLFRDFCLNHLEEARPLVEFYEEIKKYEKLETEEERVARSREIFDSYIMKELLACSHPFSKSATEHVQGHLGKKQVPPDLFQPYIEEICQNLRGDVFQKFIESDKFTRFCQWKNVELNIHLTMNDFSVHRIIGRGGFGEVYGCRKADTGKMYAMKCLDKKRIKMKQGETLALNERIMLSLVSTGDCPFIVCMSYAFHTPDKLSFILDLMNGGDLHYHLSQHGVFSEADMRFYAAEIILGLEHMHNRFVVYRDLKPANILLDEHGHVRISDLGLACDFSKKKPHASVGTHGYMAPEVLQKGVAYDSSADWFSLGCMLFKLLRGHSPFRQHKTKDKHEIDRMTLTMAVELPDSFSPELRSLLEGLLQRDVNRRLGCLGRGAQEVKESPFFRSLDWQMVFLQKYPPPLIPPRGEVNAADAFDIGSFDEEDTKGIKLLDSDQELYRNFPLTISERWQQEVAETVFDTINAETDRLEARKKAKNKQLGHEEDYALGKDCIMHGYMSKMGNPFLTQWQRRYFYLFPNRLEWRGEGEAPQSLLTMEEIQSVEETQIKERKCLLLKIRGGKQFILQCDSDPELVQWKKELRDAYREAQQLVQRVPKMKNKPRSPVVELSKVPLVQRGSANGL

outcome, inactive:
Cc1ccc(CCNC(=O)CCS(=O)(=O)c2ccc(Br)cc2)cc1
COC(=O)c1ccccc1NC(=O)CCS(=O)(=O)c1ccc(Br)s1
CC(=O)N1CCN(Cc2nc3cc(Cl)ccc3c(=O)[nH]2)CC1
Cc1cc2ccccc2n1CCNC(=O)c1cccs1
O=C(CN1CCc2ccccc21)NC(=O)NCc1ccccc1
O=C(O)C1CC(=O)N(c2ccc3c(c2)OCCO3)C1 (configuration not stated)
Cc1cc2ccccc2n1CCNC(=O)C(C)Oc1ccccc1 (configuration not stated)
